POLH inh – inhibitors of human DNA polymerase eta. recombinant Pol eta, fluorescent DNA replication assay. hit rate 1.2% among 390,000. Q9Y253. Potency, µM (highest dose often 114 µM), inactives show top-dose activity change, negative = inhibition, actives largely listed as inhibitors; also: potency is read from the fitted curve at half-maximal effect; % is scaled to controls: 0 for no effect and ±100 for the full control effect
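Pol eta at 10 nM preincubated with compounds 15 min at room temperature; reaction started with fluorescent substrate (50 nM final) and read kinetically at 0 and 10 min.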
Pol kappa inh – blocks human DNA polymerase kappa activity. AID 588579. Potency, µM (series often up to 107 µM), inactives show at the top dose activity, negative = inhibition, actives largely listed as inhibitors. purified Pol kappa, fluorescent DNA synthesis assay, 10 min. hit rate 0.53% among 400,000; also: potency is read from the fitted curve at half-maximal effect; % is scaled to controls: 0 for no effect and ±100 for the full control effect
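Kinetic fluorescence screen: compound preincubated 15 min RT with 10 nM enzyme; 50 nM substrate (final) initiates; reads at 0/10 min.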
Pol iota inh – blocks human DNA polymerase iota activity. Q9UNA4. Pol iota fluorescent replication assay, 10 min. Potency, µM (top dose mostly 115 µM), inactives show at the highest dose activity, negative = inhibition, most hits filed as inhibitors. hit rate 1% among 390,000. AID 588590; also: potency is read from the fitted curve at half-maximal effect
Target sequence (Q9UNA4 whole entry, looked up): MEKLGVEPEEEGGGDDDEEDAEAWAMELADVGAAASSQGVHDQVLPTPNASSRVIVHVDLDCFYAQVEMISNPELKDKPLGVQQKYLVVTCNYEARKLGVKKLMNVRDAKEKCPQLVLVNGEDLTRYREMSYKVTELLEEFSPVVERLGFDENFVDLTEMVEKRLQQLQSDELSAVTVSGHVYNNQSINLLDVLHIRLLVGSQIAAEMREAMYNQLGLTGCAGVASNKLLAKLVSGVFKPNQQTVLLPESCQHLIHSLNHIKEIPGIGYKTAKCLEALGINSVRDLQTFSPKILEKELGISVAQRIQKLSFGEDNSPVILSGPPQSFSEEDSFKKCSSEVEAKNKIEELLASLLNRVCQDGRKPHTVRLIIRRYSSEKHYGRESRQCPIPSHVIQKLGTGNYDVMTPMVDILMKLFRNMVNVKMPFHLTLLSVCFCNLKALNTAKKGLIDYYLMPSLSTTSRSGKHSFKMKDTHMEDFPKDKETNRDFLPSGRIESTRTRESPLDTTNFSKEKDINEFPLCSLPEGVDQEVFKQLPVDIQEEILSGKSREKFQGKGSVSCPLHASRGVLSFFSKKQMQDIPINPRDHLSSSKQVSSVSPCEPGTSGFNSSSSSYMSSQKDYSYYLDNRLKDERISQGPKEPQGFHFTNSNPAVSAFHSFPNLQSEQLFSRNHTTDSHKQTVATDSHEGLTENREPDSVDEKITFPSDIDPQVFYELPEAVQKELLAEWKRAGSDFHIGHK
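Pol iota at 10 nM preincubated 15 min with compounds at room temperature; reaction started with fluorescent substrate, 50 nM final. Fluorescence read kinetically at 0 and 10 min; buffer-only wells as negative control.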
FEN1 inhibitor – inhibitors of human flap endonuclease 1 | hit rate 0.35% among 390,000 | P39748 | Recombinant FEN1 flap cleavage, fluorescence, 15 min | Potency, µM (highest dose often 114 µM), without a hit: at the highest dose activity change, negative = inhibition, actives largely listed as inhibitors; also: potency is read from the fitted curve at half-maximal effect; % is scaled to controls: 0 for no effect and ±100 for the full control effect; nearly all actives have a fitted effect of over 65% in size
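In this screen, 50 nM flap DNA substrate was added to 10 nM FEN1 pretreated with compound for 15 min at room temperature; cleavage was followed with reads at 0 and 15 min, and Hill fitting gave concentration–response parameters.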
POLB inh – inhibitors of human DNA polymerase beta. Pol beta primer extension/strand displacement, fluorescence kinetic. Potency, µM (titrated, usually from 114 µM), without a hit: at the highest dose activity change, negative = inhibition, most hits filed as inhibitors. hit rate 1.3% among 340,000; also: potency is read from the fitted curve at half-maximal effect; % is scaled to controls: 0 for no effect and ±100 for the full control effect
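Pol beta (10 nM) was preincubated with compound for 15 min at room temperature. The reaction was then started with 50 nM substrate and read immediately and after a further 10 min at room temperature.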
PI5P4K alpha inh – PI5P4K alpha (human) kinase inhibition; P48426; PI5P4Kalpha enzyme, ADP-Glo luminescence, 60 min; stronger effect = lower value; max response, %; hit rate 1.2% among 330,000; AID 652105; active = max response of -50% or lower; inconclusive = between -30% and -50%; inactive = -30% or higher; also: value at the top dose of about 77 µM; % is scaled to controls: 0 for no effect and ±100 for the full control effect
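ADP-Glo luminescence end-point after a 60 min room-temperature kinase reaction. PI5P4Kalpha and substrate in HEPES pH 7.4 buffer with EGTA, 0.1% CHAPS and 5% DMSO; ATP at 5 microM final.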
* marks the source's active call; other numbers are inactive results; ? = inconclusive; . = no result shown; ! = repeats disagree; [ ] = remark or other dose. An excerpt weighted towards active compounds, which were near 2.8% of everything screened. Unless noted, calls follow the shape of the dose curve; as a rule, active = well fitted curve in the direction sought with a large enough effect; inconclusive = small, poorly fitted or top-dose-only effect, or another doubt; inactive = no such curve, though single readings can be large; an effect the other way counts as inactive or inconclusive.

SMILES	POLH inh	Pol kappa inh	Pol iota inh	FEN1 inhibitor	POLB inh	PI5P4K alpha inh
O=C(Nc1ccccc1Br)c1cnn2c1NC(=C1CC1)C=C2C(F)F	.	-19%	?	-4%	.	.
O=c1[nH][nH]c(=S)n1C1CCCCC1	-17%	6%	18%	?	27%	-69*
CCCC[n+]1c2ccccc2cc2ccccc21	-1%	-10%	?	79µM*	31%	?
CCOC(=O)c1c(C)[nH]c(C)c1S(=O)(=O)N1CCCC(C(=O)N2CCN(c3ccccc3)CC2)C1 (centres undefined)	-17%	0%[60.1 µM]	17%	3%	-17%	.
Cc1oc(-c2cccc(Cl)c2)nc1Cn1c(SCc2ccccc2F)nc2ccncc21	-11%	-1%	13%	-19%	11%	.
CCOC(=O)NC1(NC2CCCCC2)Oc2ccccc2O1	-1%	79µM*	71µM*	-14%	25µM*	.
Oc1c(Br)cc(Br)cc1/C=N/c1nc2c(s1)CCCC2	?	79µM*	?	-18%	.	-54*
Cc1cc(C)cc(C(=O)Nn2cnnc2)c1	-15%	-2%	176%	-2%	66%	7
N#Cc1ccccc1S(=O)(=O)Nc1ccc2c(c1)C(=O)OC2	-3%	10%	22%	0%	-3%	-1
C/C=C/C(=O)Nc1cccc(C2=NOC3(C2)C[C@@H](C(N)=O)N(C(=O)c2cc([N+](=O)[O-])cc([N+](=O)[O-])c2C)C3)c1 (some centres undefined)	-5%	-6%	-22%	-12%	9%	2
C/C(=N\OCC(=O)OC(C)C(=O)Nc1ccc(C)c(S(=O)(=O)N2CCOCC2)c1)c1ccc2c(c1)OCO2 (centres undefined)	56µM*	-17%	?	11%	.	-21
O=c1cc(-c2ccccc2Cl)oc2c(NS(=O)(=O)c3cc(Cl)cc(Cl)c3O)ccc(O)c12	32µM*	?	40µM*	-36%	45µM*	-89*
COC1=C/C(=C/c2c(N)n3cc(C)sc3nc2=O)C=CC1=O	-8%	-9%	27%	-2%	2%	-81*
CC(=O)NC12CC3CC(C1)CC(C(=O)Nc1cccc(S(=O)(=O)N4CCCCCC4)c1)(C3)C2	?	-7%	20%	4%	.	2
CN(Cc1ccco1)c1cc(-c2ccoc2)ncn1	.	25µM*	.	.	.	.
Clc1ccccc1Nc1nc(NCC2CC2)nc2ccsc12	.	.	.	.	.	-5
COc1ccc(-c2noc(-c3ccc(N4CCCCC4)c([N+](=O)[O-])c3)n2)cc1	-10%	-3%	-6%	-10%	10%	.
N#Cc1ccc2c(c1)C[C@]1(c3ccsc3)Oc3c(c(=O)oc4ccccc34)C2O1	.	.	.	.	2.8µM*	.
O=C(O)CCN1CCc2ccccc2C1c1ccncc1 (centres undefined)	-2%	-17%	-14%	13%	?	-3
O=C(O)Cn1cc(/C=N/NC(=O)c2cc3cc(Br)ccc3o2)c2ccccc21	-22%	-25%	71µM*	-27%	?	-75*
C[n+]1ccc(/C=C/c2c[nH]c3ccc(F)cc23)cc1	-31%	-6%	-14%	?	18%	-3
O=[N+]([O-])c1cc2oc3c(c2c(C=NCc2ccccc2)c1O)CCCC3	?	-26%	73%	10%	-8%	-50*
COc1ccc(S(=O)(=O)c2nnn(-c3cc(Cl)c(OC)cc3OC)c2C)cc1	89µM*	-12%	?	-1%	0%	.
COC(=O)c1ccc([C@@H]2Nc3c(OC)ccc(C)c3[C@@H]3C=CC[C@@H]32)cc1	-1%	-9%	?	10%	-25%	.
CC(N)(Cc1ccc(O)c(O)c1)C(=O)O (centres undefined)	-3%[57.1 µM]	?	?	.	5.6µM*	.
SMILES	POLH inh	Pol kappa inh	Pol iota inh	FEN1 inhibitor	POLB inh	PI5P4K alpha inh
O=C1NC(=S)/C(=C\c2ccc(-c3ccccc3Cl)o2)S1	16µM*	?	?	?	40µM*	-69*
CCOC(=O)C1CCN(C(=O)c2ccc(NC(=O)c3nsc4ccccc34)cc2)CC1	-22%	-14%[60.1 µM]	-8%	-4%	0%	.
O=[N+]([O-])c1ccc(C[n+]2cccc3ccccc32)cc1	-18%	7%	87%	-1%	?	-1
O=C(CCC1CCCN(C(=O)c2ccc3[nH]ccc3c2)C1)N1CCN(c2ccccn2)CC1 (centres undefined)	-4%	2%	-3%	11%	1%	-2
O=C(N[C@@H](Cc1ccccc1)C(=O)NCc1ccc(F)cc1)C1CCNCC1	-18%	-12%	-5%	-1%	3%	3
COc1ccc(-c2nc3c(c(SCC(=O)Nc4cccc(O)c4)n2)Cc2c(CO)cnc(C)c2O3)cc1	20µM*	79µM*!	6.3µM*	?	1.6µM*!	?
COc1ccc(OC)c(NC(=O)COC(=O)CNC(=O)c2ccc(OC)c(OC)c2)c1	-1%	-4%	19%	5%	12%	-1
O=C(N/N=C/c1ccc(-c2cccc([N+](=O)[O-])c2)o1)c1ccccc1O	50µM*	6%	48%	?	?	-4
CC(C)(C)C1CCc2c(sc(NC(=O)C3CC=CCC3C(=O)O)c2C#N)C1 (centres undefined)	?	-15%	6%	0%	71µM*	2
COc1cc(/C=C2\COC/C(=C\c3ccc(O)c(OC)c3)C2=O)ccc1O	?	-8%	?	?	3%	-23
Cc1ccc(Nc2n[nH]c(=S)s2)cc1F	-11%	-10%	-3%	-5%	.	-76*
C/C(=N\NC(=O)c1cc(O)ccc1O)c1cccc(NC(=O)c2ccc(Cl)cc2)c1	22µM*	50µM*	20µM*	?	45µM*	-82*
O=C(NCCc1ccccc1)c1cc2ncc(Br)cn2n1	?	-14%	?	-1%	40µM*	?
COc1ccc(S(=O)(=O)N(C(=O)C(C)C)c2ccc3oc(=O)sc3c2)cc1	-14%	10%	?	15%	-29%	.
COc1cc(/C=N/NC(=O)c2nc(C)cc(C)n2)ccc1O	1%	-8%	-2%	-4%	8%	-2
CCN(CCCN(C)C)c1ccc(/C=C/c2ccnc3ccccc23)cc1	.	?	?	50µM*	.	.
CCCCSCCCNC(=O)c1cn(CC)c2ccc(S(=O)(=O)N(C)C3CCCCC3)cc2c1=O	?	-16%	12%	-3%	-23%	.
Cc1c(Cl)cccc1NC(=S)N1CCC(N(C)CC2CCCO2)CC1 (centres undefined)	1%	-2%	-8%	-16%	11%	5
Cc1ccc(CSCC(=O)N(C)CC(=O)Nc2ccccc2C(F)(F)F)cc1	-13%	0%	109%	3%	.	-4
COc1cc2c(c(OC)c1)C(c1cccc(OC)c1OC)CC(=O)N2 (centres undefined)	-11%	-8%	-16%	-7%	20%	1
O=C(OCc1cc(=O)n2c(n1)sc1ccccc12)c1ccc(O)cc1	?	-10%	-5%	-11%	10µM*	-6
O=C1C(c2ccccc2)CN1Cc1ccccc1 (centres undefined)	.	.	.	.	.	4
COc1ccc(N=c2ssnc2Cl)cc1	-8%	7%	?	-5%	2%	-83*
